BAZ2B block = qHTS Assay for Inhibitors of BAZ2B; AlphaScreen BAZ2B-H3K14Ac peptide displacement; Potency, µM (titrated, usually from 114 µM), without a hit: at the highest dose activity change, negative = inhibition, actives largely listed as inhibitors; 360,000 compounds, 4.4% hits; also: potency is read from the fitted curve at half-maximal effect; % is scaled to controls: 0 for no effect and ±100 for the full control effect; nearly all actives have a fitted effect of over 60% in size
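BAZ2B 50 nM plus b-H3(5-23)K14Ac 50 nM, PBS pH 7.4/0.01% Tween-20, 30 min RT; compound added (max 110 uM), 30 min RT; streptavidin donor/Ni-chelate acceptor beads 10 ug/mL final, 20 min dark; AlphaScreen read.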
G9a inh = qHTS Assay for Inhibitors of Histone Lysine Methyltransferase G9a. Histone-lysine N-methyltransferase EHMT2 (Homo sapiens), Q96KQ7. G9a H3K9 monomethylation, AlphaScreen, 2 h. Potency, µM (top dose mostly 102 µM), for inactives: top-dose activity, negative = inhibition, hits mostly inhibitors. 350,000 compounds, 8.8% hits. AID 504332, 2011; also: potency is read from the fitted curve at half-maximal effect; % is scaled to controls: 0 for no effect and ±100 for the full control effect; nearly all actives have a fitted effect of over 75% in size
Target sequence (Q96KQ7 913-1193 limits assumed): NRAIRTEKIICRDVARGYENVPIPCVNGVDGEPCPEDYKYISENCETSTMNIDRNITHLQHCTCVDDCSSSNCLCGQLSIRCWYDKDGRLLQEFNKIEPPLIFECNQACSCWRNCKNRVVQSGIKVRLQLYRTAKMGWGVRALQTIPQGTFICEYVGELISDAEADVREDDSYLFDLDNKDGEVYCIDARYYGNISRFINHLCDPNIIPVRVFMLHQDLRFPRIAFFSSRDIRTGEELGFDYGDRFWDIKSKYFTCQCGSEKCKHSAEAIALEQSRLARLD
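Compounds were preincubated with 20 nM G9a for 15 min, after which biotinylated H3K9 peptide (500 nM) and SAM (20 uM) started a 2 h room-temperature reaction. Monomethylated product was quantified by antibody-based AlphaScreen chemiluminescence.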
Six1-Eya2 blk = qHTS Assay for Inhibitors of the Six1/Eya2 Interaction | Homeobox protein SIX1 (Homo sapiens) + Protein phosphatase EYA2 (Homo sapiens), … | AlphaScreen GST-Six1/His-Eya2 binding, biochemical; stronger effect = lower value | activity change, % (test concentration not listed) | 360,000 compounds, 0.56% hits | AID 651725, 2012; in the data active = activity change below about -65%; inconclusive = mostly about -30% to -63%; also: % is scaled to controls: 0 for no effect and ±100 for the full control effect
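GST-Six1 + His-Eya2 (5X stock: 250/500 nM); Tris pH 8.0, 300 mM NaCl, 0.05% BSA, 0.02% Tween 20; GSH donor/Ni acceptor beads; 1 h 37 °C dark; AlphaScreen readout.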
JMJD2A Tudor = qHTS Assay for Inhibitors of JMJD2A-Tudor Domain | AID 504339, 2011 | AlphaScreen JMJD2A-Tudor / H3K4me3 peptide binding | 390,000 compounds, 4.4% hits | Potency, µM (titrated, usually from 114 µM), inactives show at the top dose activity change, negative = inhibition, actives largely listed as inhibitors | Lysine-specific demethylase 4A (Homo sapiens), O75164; also: potency is read from the fitted curve at half-maximal effect; % is scaled to controls: 0 for no effect and ±100 for the full control effect; nearly all actives have a fitted effect of over 50% in size
HP1b binding inh = HTS for Inhibitors of HP1-beta Chromodomain Interactions with Methylated Histone Tails; Chromobox protein homolog 1 (Homo sapiens), P83916; AlphaScreen HP1-beta / biotin-H3K9me3 peptide binding; Potency, µM (doses to about 114 µM), inactives show at the highest dose activity change, negative = inhibition, actives largely listed as inhibitors; 390,000 compounds, 0.56% hits; AID 540317, 2011; also: potency is read from the fitted curve at half-maximal effect; nearly all actives have a fitted effect of over 70% in size
Target sequence (P83916 whole entry, looked up): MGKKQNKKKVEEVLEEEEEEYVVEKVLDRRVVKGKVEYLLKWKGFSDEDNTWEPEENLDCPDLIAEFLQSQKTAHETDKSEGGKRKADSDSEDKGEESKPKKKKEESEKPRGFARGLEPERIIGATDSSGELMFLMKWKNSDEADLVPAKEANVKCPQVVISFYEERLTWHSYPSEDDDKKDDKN
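HP1-beta protein (50 nM final) preincubated 30 min at room temperature with biotinylated H3(1-18)K9me3 peptide (50 nM) in PBS pH 7.4, 0.01% Tween-20, then compound added for 30 min. AlphaScreen streptavidin donor/nickel chelate acceptor beads (10 ug/mL final), 30 min dark, luminescence read.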
CtBP-E1A blk = qHTS Assay for Inhibitors of the CtBP/E1A Interaction; activity change, % (concentration not given with the values); AlphaScreen GST-E1A/His-CtBP binding, 1536-well; stronger effect = lower value; 340,000 compounds, 0.49% hits; CtBP / adenovirus E1A interaction (AlphaScreen); AID 651724, 2012; in the data active = activity change below about -65%; inconclusive = mostly about -30% to -63%; also: % is scaled to controls: 0 for no effect and ±100 for the full control effect
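GST-E1A and His-tagged CtBP (125 nM each as 5X stock) were preincubated with pin-transferred compound for 2 h at 37 °C in the dark, then glutathione donor and nickel acceptor beads were added for 1 h before AlphaScreen reading.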
* hit, by the source's call; ? = inconclusive; nt = no result shown; [ ] = dose if it differs, or a comment. A selection: hits, their analogues and other compounds. The true share with any hit is near 10%. Unless noted, calls follow the shape of the dose curve; as a rule, active = well fitted inhibition curve with a large enough effect; inconclusive = small, poorly fitted or top-dose-only effect; inactive = no such curve, though single readings can be large or run the other way.

SMILES	BAZ2B block	G9a inh	Six1-Eya2 blk	JMJD2A Tudor	HP1b binding inh	CtBP-E1A blk
CC1Nc2nc(N(C)C)[nH]c(=O)c2NC1C (stereo not drawn)	?	3.2µM*	-27	28µM*	61%	1
COc1cccc(C(=O)CN2CCN(S(=O)(=O)c3cccc([N+](=O)[O-])c3)CC2)c1	2%	20µM*	12	-16%	28%	nt
O=C(O)CCC(=O)Nc1sc2c(c1C(=O)Nc1ccccc1)CCCCC2	-18%	28µM*	-3	-32%	-13%	0
CN1CC(=O)N(CC(=O)Nc2ccc(Cl)c(C(F)(F)F)c2)c2ccccc2C1=O	4%	7%[59 µM]	nt	-19%	31%	nt
COc1ccc(C)cc1-n1nnc(S(=O)(=O)c2ccc(C)cc2)c1C	0%	-2%[59 µM]	nt	-14%	21%	nt
COC(=O)c1c(N2C(=O)CC(Sc3ccccc3C(=O)O)C2=O)sc2c1CCCC2 (stereo not drawn)	50µM*	1.4µM*	-7	-29%	7%	-6
CCOC(=O)Cn1c(CN2CCc3ccccc3C2)nc2c1c(=O)n(C)c(=O)n2C	4%	40µM*	-1	-27%	59%	0
CCN1CCN(CCCN(Cc2ccco2)C(=S)Nc2ccc(Cl)cc2)CC1	-9%	?	0	-23%	-12%	3
CCN1CCN(c2ccc(S(=O)(=O)N3CCCCC3)cc2NC(=O)c2ccccc2)CC1	-11%	10µM*	5	-15%	21%	-3
Cc1cccc(OC(=O)CSc2nnc(CNC(=O)c3ccccc3)o2)c1C	0%	-31%[59 µM]	nt	-9%	16%	nt
Cc1ccccc1N=Nc1c(C)[nH]n(C(N)=S)c1=O	-1%	?	-18	?	?	0
COc1ccc(C(=O)NC(=S)N2CCN(C)CC2)cc1Br	-26%	45µM*	4	-7%	29%	nt
O=C(Nc1ccc(OC(F)(F)F)cc1)c1ccccc1-n1cnnn1	nt	nt	0	-15%	30%	1
CCCCN1/C(=C/c2cccc[n+]2C)Sc2cc(NC(C)=O)ccc21	-29%	45µM*	0	28µM*	15%	nt
CC(C)C(c1nnnn1C1CCCCC1)N1CCOCC1 (stereo not drawn)	nt	24%[59 µM]	7	-13%	11%	-1
O=C(CCN1C(=O)/C(=C\C=C\c2ccccc2)SC1=S)Nc1ccc(C(=O)O)cc1	16µM*	32µM*	-13	22µM*	50µM*	?
NS(=O)(=O)c1cccc(NC(=O)CCSc2ccc(Cl)cc2)c1	-6%	1.4µM*	8	9%	44%	1
Cc1c(-c2ccc(F)cc2)nc(N)c(C#N)c1-c1cccnc1	0%	15%	28	2%	33%	2
Cc1ccccc1CS(=O)(=O)Cc1ccc(C(=O)NCCc2ccc(Cl)cc2)o1	-1%	0%[59 µM]	nt	-1%	25%	nt
Cc1ccc2c(c1)c1c(c(=O)n(-c3ccccc3C)c(=O)n1CC(=O)NCCC1=CCCCC1)n2C	-6%	-5%[59 µM]	nt	-12%	16%	nt
CN(C)CC[C@H](c1ccc(Cl)cc1)c1ccccn1	nt	22%[21.5 µM]	nt	nt	nt	nt
CC(Oc1ccccc1)C(=O)OCc1cc(=O)n2nc(C(C)C)sc2n1 (stereo not drawn)	-4%	18%[59 µM]	nt	-4%	7%	nt
C=CCOc1c(Br)cc(CNc2ccc3[nH]c(=O)[nH]c3c2)cc1OCC	-19%	nt	?	-23%	1%	-14
Cc1cccc(-n2cc[nH]c2=S)c1C	-6%	1.8µM*	5	40µM*	35%	-6
O=C(c1ccc(F)cc1)[C@@H]1[C@@H](C(=O)c2ccccc2)[C@@]2(C(=O)Nc3ccccc32)[C@H]2c3ccccc3C=CN12	?	7.1µM*	nt	nt	nt	nt
SMILES	BAZ2B block	G9a inh	Six1-Eya2 blk	JMJD2A Tudor	HP1b binding inh	CtBP-E1A blk
CC(=O)c1cccc(OCc2cc(C(=O)N3C[C@@H](C)O[C@@H](C)C3)no2)c1	-18%	45µM*	4	-10%	56%	12
Cc1ccc(Cl)cc1NC(=O)c1sc2nc(-c3ccccc3)cn2c1C	7%	-18%[59 µM]	nt	-1%	18%	nt
CSc1ccccc1NC(=O)CN(C)Cc1c(O)ccc2ccccc12	?	2.2µM*	-1	56µM*	-12%	6
CCN(CC)c1ccc(C(=O)NC(=S)N2CCN(Cc3ccc4c(c3)OCO4)CC2)cc1	?	40µM*	?	?	-20%	?
Cc1ccc(N2NC(=O)/C(=C/c3ccc(-c4ccc(Cl)c(C(=O)O)c4)o3)C2=O)cc1	?	45µM*	-10	?	-7%	0
O=Nc1ccc(O)c2ncccc12	22µM*	?	-89*	28µM*	-2%	nt
O=C(CCc1ccccc1)NCc1ccc2c(c1)CCN2C(=O)c1ccc(Cl)cc1	-1%	7%[59 µM]	nt	4%	25%	nt
COCc1nnc(NC(=O)CCCOc2ccccc2OC)s1	-5%	?	0	50µM*	-25%	-1
Cc1nn(C)c(C(=O)N/N=C/c2ccccc2)c1[N+](=O)[O-]	2%	16%[59 µM]	-1	-14%	17%	0
Fc1ccc2[nH]c3c(N4CCN(c5ccccc5)CC4)ncnc3c2c1	40µM*	?	?	?	-10%	?
O=C(NC(=O)c1ccc(F)cc1F)Nc1ccc(Cl)cc1	-10%	45µM*	6	-13%	43%	8
CCc1ccc(S(=O)(=O)c2nnn3c2nc(N2CCOCC2)c2sccc23)cc1	?	-26%[59 µM]	nt	-12%	?	nt
Cc1ccc(-c2nc3c4ccccc4n(CC(=O)N4CCN(c5ccc(F)cc5)CC4)c(=O)n3n2)cc1	-2%	3%[59 µM]	nt	-2%	14%	nt
Cc1ccc(C(=O)CSc2ccc(-c3ccncc3)nn2)cc1	?	40µM*	-5	-4%	12%	8
O=C(c1cccs1)N(Cc1cccnc1)c1nc2ccc(F)cc2s1	-3%	-13%[59 µM]	nt	-9%	36%	nt
COc1ccc(C(C)NC(=O)CN(c2cc(OC)ccc2OC)S(=O)(=O)c2ccccc2)cc1 (stereo not drawn)	-19%	?	nt	-20%	0%	nt
Cc1cc(NC(=O)CSc2cn(CCNC(=O)c3ccc(Cl)cc3)c3ccccc23)no1	-8%	?	-5	-6%	41%	-3
COc1ccccc1NC(=O)c1ccc(-c2nc(COc3ccc(C)cc3)c(C)o2)cc1	-5%	?	nt	13%	46%	nt
Cc1ccc(-c2nc3sc(CCNC(=O)c4ccc(Br)o4)c(C)n3n2)cc1	?	-30%[59 µM]	nt	-21%	-20%	nt

Screening data from PubChem BioAssay.
